Among all 340,000 compounds or so, about 5,100 (1.5%) were called active. This is one part of a sample in which actives are shown more often than they occur. Unmarked numbers belong to inactive results.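 Rule for the calls: active = mean Tm shift, scaled 0 neutral to 100 positive control, at about 1.3% or above, every replicate too (limit read from the data); inconclusive = no clear call, values can overlap the other calls; inactive = the rest.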

This passage reports activity (Tm shift, normalised) results from PubChem BioAssay AID651658 (Broad Institute, 2012).

In this test the target is Fibroblast growth factor 22 (Homo sapiens) (UniProt Q9HCT0). In words: FGF22 ligand-induced thermal stabilization – biophysical, thermal shift, single point, FGF22 synaptogenesis inhibitor project, primary screen (AID 651658). The settings on record: recombinant FGF22 thermal shift, SYPRO orange fluorescence; at 9.99 µM; stronger effect = higher value; percent of sucrose octasulfate shift, DMSO zero.
Sequence of Fibroblast growth factor 22 (Homo sapiens) (Q9HCT0 whole entry, looked up): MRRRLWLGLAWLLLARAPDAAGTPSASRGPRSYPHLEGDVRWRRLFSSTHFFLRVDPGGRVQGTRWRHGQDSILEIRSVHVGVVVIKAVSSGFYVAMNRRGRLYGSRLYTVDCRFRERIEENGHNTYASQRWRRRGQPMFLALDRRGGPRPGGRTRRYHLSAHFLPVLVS
For the compound `CN(C(=O)CSc1nnc(-c2ccc(C(C)(C)C)cc2)n1C)C1CCS(=O)(=O)C1` (configuration not stated), the activity (Tm shift, normalised) was 0.442%.
The same measure for `COc1cccc(S(=O)(=O)N2CC3(CCN(C)CC3)c3c(n(C)c4cc(OC)ccc34)[C@H]2CO)c1`: 0.01%.
The same measure for `CCN(CC)S(=O)(=O)c1ccc(Cl)c(C(=O)NC(C)C(c2cccs2)N2CCCC2)c1` (configuration not stated): 43.4% (active).
Consider `O=C(Nc1ccccc1)N1C[C@@H]2[C@H](c3ccccc31)[C@H](CO)N2C(=O)c1ccccn1`, for which the activity (Tm shift, normalised) is -1.73%.
In the case of `CCN(CC(=O)NC(=O)NCc1ccccc1)Cc1nc2ccccc2c(=O)[nH]1`, the activity (Tm shift, normalised) is 43% (active).
Turning to `Cc1cccc(CN2CCN(C3CN(Cc4ccccc4)S(=O)(=O)C3)CC2)c1` (configuration not stated), the activity (Tm shift, normalised) is -0.158%.
Consider `CN1C(=O)c2cccc3c(N)ccc(c23)C1=O`, for which the activity (Tm shift, normalised) was 28.3% (active).
As to `COc1ccc(/C=C(/NC(=O)c2ccccc2)C(=O)Nc2cccc(C(=O)O)c2)cc1`, the activity (Tm shift, normalised) was -0.131%.
Next, `O=C(Cc1ccc(Cl)cc1)NC1CCS(=O)(=O)C1` (configuration not stated): -0.305%; `O=C(Nc1nnc(-c2ccc(F)cc2)s1)c1c(F)cccc1Cl`: 0.279%.
With `Cc1ccc2[nH]cc(CCNC(=O)c3ccc([N+](=O)[O-])cc3)c2c1`, the activity (Tm shift, normalised) was 43.1% (active).
The same measure for `Cc1cc(C)cc(N(CC(=O)NC2CCCC2)C(=O)CCC(=O)Nc2cc(C)on2)c1`: -0.343%.
On to `Cc1cc(OCCCCOc2ccc(C#N)cc2)ccc1[N+](=O)[O-]`, for which the activity (Tm shift, normalised) was 0.385%.
On to `O=C(C[C@H]1CC[C@H](NC(=O)C2CCC2)[C@@H](CO)O1)NCCCN1CCOCC1`, for which the activity (Tm shift, normalised) is 0.216%.
As to `CN(C)C(=O)c1ccc(NC(=O)COC(=O)c2cc3c(s2)CCCCC3)cc1`, the activity (Tm shift, normalised) is 0.188%.
As to `C[C@H]1CN([C@@H](C)CO)S(=O)(=O)c2ccc(C#Cc3ccncc3)cc2O[C@@H]1CN(C)C(=O)Nc1ccc2c(c1)OCO2`, the activity (Tm shift, normalised) is 0.074%.
The same measure for `O=C(NCCN1CCOCC1)c1ccc2c(c1)N(Cc1cccc(Cl)c1)C(=O)c1ccccc1S2(=O)=O`: -0.426%; for `CO[C@@H]1CN(C)C(=O)c2ccc(NC(=O)Nc3cc(Cl)cc(Cl)c3)cc2OC[C@H](C)NC[C@H]1C`: -0.905%; for `CCS(=O)(=O)N[C@@H]1CC[C@@H](CC(=O)NCC2CC2)O[C@H]1CO`: 0.034%.
In the case of `C[C@@H]1CN([C@@H](C)CO)C(=O)c2cc(NS(=O)(=O)c3cn(C)cn3)ccc2O[C@@H]1CN(C)C(=O)NC1CCCCC1`, the activity (Tm shift, normalised) was -0.419%.
Consider `COc1cc(C)ccc1OCC(=O)OCC(=O)c1ccc[nH]1`, for which the activity (Tm shift, normalised) was 43.3% (active).
Next, `CC(C)NC(=O)N1[C@@H]2c3ccc(-c4ccc(F)cc4)c(=O)n3C[C@@H]2[C@@H](CO)[C@@H]1C(=O)N1CCOCC1`: -0.32%; `O=C(COC(=O)c1ccc(O)cc1O)NNC(=O)c1cccs1`: 0.153%; `O=C(c1ccncc1)N1CC2(C1)[C@@H](c1ccccc1)[C@H](CO)N2C(=O)c1ccncc1`: -0.088%.
In the case of `Cc1ccc(S(=O)(=O)N(C)C[C@@H]2Oc3ccc(NS(=O)(=O)c4cccs4)cc3C(=O)N([C@@H](C)CO)C[C@H]2C)cc1`, the activity (Tm shift, normalised) is -0.456%.
Turning to `CN(C)C(=O)C[C@@H]1CC[C@H](NC(=O)NC2CCCC2)[C@H](CO)O1`, the activity (Tm shift, normalised) is -0.148%.
The same measure for `CC[C@@]1(C(=O)OC)N[C@H](CN(C)C(C)=O)[C@@H]2C(=O)N(C)C(=O)[C@@H]21`: 43.4% (active).
The same measure for `O=C1c2ccccc2C(=O)N1CCCCCCN1C(=O)c2ccccc2C1=O`: -0.045%.
For the compound `CCCC#Cc1cnc2c(c1)C(=O)N([C@@H](C)CO)C[C@@H](C)[C@@H](CN(C)Cc1ccccc1F)O2`, the activity (Tm shift, normalised) was -0.354%.
Next, `COc1ccc(Cn2c(-c3ccc(Cl)cc3)c[n+]3ccccc23)cc1`: 44% (active); `C[C@H](CO)N1C[C@H](C)[C@H](CN(C)C(=O)Nc2ccc(F)cc2)OCCCC[C@H](C)Oc2ccc(NC(=O)CCC(F)(F)F)cc2C1=O`: -0.451%.
As for `Cn1c(CCN2CCN(c3ccccn3)CC2)nc2cc(NS(=O)(=O)c3ccc(F)cc3)ccc21`, the activity (Tm shift, normalised) was -0.195%.
Take `COCCn1c(Cc2cccn2C)nnc1SCC(=O)Nc1nccs1`: the activity (Tm shift, normalised) is 0.285%.
Consider `COc1cccc(S(=O)(=O)N2[C@@H]3CNC[C@H]2C3c2ccc(-c3cccc(C(=O)N(C)C)c3)cc2)c1` (some centres not stated), for which the activity (Tm shift, normalised) was 0.014%.
For `O=C(C[C@H]1CC[C@@H]2[C@H](COC[C@@H](O)CN2C(=O)Nc2ccc(C(F)(F)F)cc2)O1)NCCc1ccncc1`, the activity (Tm shift, normalised) was -0.088%.
In the case of `Cn1cc(CCC(=O)NC2CC2)c2ccccc21`, the activity (Tm shift, normalised) was -0.251%.
As for `CC(C)NC(=O)N1[C@H](CNC(=O)CN(C)C)[C@@H](c2ccccc2)[C@@H]1CO`, the activity (Tm shift, normalised) is -0.154%.
For the compound `CCOC(=O)c1c(NC(=S)NC(=O)/C=C/c2cccs2)sc(C)c1C`, the activity (Tm shift, normalised) was 0.207%.
In the case of `COc1cccc(-c2ccc3c(c2)O[C@H](CN(C)Cc2ccncc2)[C@H](C)CN([C@H](C)CO)S3(=O)=O)c1`, the activity (Tm shift, normalised) was -0.104%.
On to `CCCC#Cc1ccc([C@H]2[C@H](CO)N3CCCCN(C(=O)c4ccc5c(c4)OCO5)C[C@@H]23)cc1`, for which the activity (Tm shift, normalised) was 0.555%.
As for `Cc1ccc(-c2c[n+](CC(=O)Nc3ccccc3)c3n2CCC3)cc1`, the activity (Tm shift, normalised) was -0.075%.
On to `Nc1nonc1-n1nnc(C(=O)N/N=C/C2CCCCC2)c1-c1ccccc1`, for which the activity (Tm shift, normalised) is 0.34%.
Take `Cc1ccc(SCCC(=O)NCc2ccccn2)cc1`: the activity (Tm shift, normalised) is 0.257%.
The same measure for `O=C(Nc1ccccc1)Nc1nnc(COc2ccccc2F)s1`: 0.184%; for `Cc1ccc(SC(C)C(=O)NCc2ccc(F)cc2)cc1` (configuration not stated): 43.3% (active).
With `COc1ccc(S(=O)(=O)Nc2ccc3c(c2)C(=O)N([C@@H](C)CO)C[C@H](C)[C@@H](CN(C)C(=O)Nc2ccc4c(c2)OCO4)OCCCC[C@@H](C)O3)cc1`, the activity (Tm shift, normalised) was 0.801%.
With `CC(OC(=O)CCCc1c[nH]c2ccccc12)C(=O)Nc1ccc(S(N)(=O)=O)cc1` (configuration not stated), the activity (Tm shift, normalised) was -0.822%.
